SARS PLP yeast – inhibitors of SARS-CoV papain-like protease in yeast | S. cerevisiae expressing SARS-CoV PLpro, growth rescue | Potency, µM (titrated, usually from 32.9 µM), for the others: at the top dose activity, positive = growth rescue, actives largely listed as activators | 0.19% of 330,000 active; calls by dose curve; also: potency is read from the fitted curve at half-maximal effect; 0% is about no effect; nearly all actives have a fitted effect of over 55% in size
HCV inhibitor – inhibitors of hepatitis C virus infection | Potency, µM (top dose mostly 41.8 µM), inactives show at the top dose activity change, negative = inhibition, usual class: inhibitors | 3.4% of 340,000 active | AID 651820 | Huh7.5.1 HCVcc-Cre infection, luciferase reporter, 44 h; active = well fitted inhibition curve with a large enough effect; inconclusive = small, poorly fitted or top-dose-only effect, or another doubt; inactive = no such curve, though single readings can be large or run the other way; also: potency is read from the fitted curve at half-maximal effect; % is scaled to controls: 0 for no effect and ±100 for the full control effect
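Luciferase read-out (15 sec integration) after a 15 min room-temperature substrate step quantifies HCVcc-Cre infection. Cells, 1,000 per well, had compound added 4 h post-plating, then virus at ~0.5 moi, and were cultured 44 h.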
Lassa entry inh – inhibitors of Lassa virus binding or cell entry; Lassa virus pseudotype entry inhibition, cell reporter; Potency, µM (titrated, usually from 37.9 µM), for inactives: top-dose activity change, negative = inhibition, usual class: inhibitors; 1.2% of 300,000 active; AID 540256; calls by dose curve; tested in HEK293 cells; also: potency is read from the fitted curve at half-maximal effect; % is scaled to controls: 0 for no effect and ±100 for the full control effect; nearly all actives have a fitted effect of over 50% in size
FMDV inh – foot and mouth disease virus antiviral activity; FMDV antiviral cell-based qHTS; 1.2% of 410,000 active; Potency, µM (titrated, usually from 57.9 µM), for the others: at the highest dose activity change, negative = inhibition, actives largely listed as inhibitors; calls by dose curve; tested in HEK293T cells; also: read-out not given here; potency is read from the fitted curve at half-maximal effect; % is scaled to controls: 0 for no effect and ±100 for the full control effect; nearly all actives have a fitted effect of over 45% in size
MARV entry inh – inhibitors of Marburg virus binding or cell entry. Marburg virus pseudotyped entry inhibition, cell reporter. Potency, µM (highest dose often 37.8 µM), inactives show at the highest dose activity change, negative = inhibition, actives largely listed as inhibitors. 1.8% of 300,000 active. AID 540276; calls by dose curve; tested in HEK293 cells; also: potency is read from the fitted curve at half-maximal effect; % is scaled to controls: 0 for no effect and ±100 for the full control effect
HCMV inh – human cytomegalovirus inhibition; HFF cells, HCMV-luciferase reporter, 72 h; hits give low values; activity change, negative = inhibition, % at 57.5 µM; 4.5% of 410,000 active; in the data active = activity change below about -60%; inconclusive = no clear call, values can overlap the other calls; inactive = above about -39%; also: % is scaled to controls: 0 for no effect and ±100 for the full control effect
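Two compound doses tested in HFFs infected with HCMV-luciferase, MOI 1 PFU/cell, 72 h at 37C. Lysate luminescence read with OneGlo; data normalized against buffer-only and 10uM Salinomycin inhibitor controls.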
Numbers without * were called inactive; ? = inconclusive; nt = no result given; ! = not confirmed by another sample; [ ] = dose if it differs, or a comment. Only some compounds are listed: those with a hit (about 8% of all), similar ones and a draw of the others.

SMILES	SARS PLP yeast	HCV inhibitor	Lassa entry inh	FMDV inh	MARV entry inh	HCMV inh
CC(=O)N(c1ccccc1)C1CCCC1	13%	14%	13%	-10%	3%	-1
CCCCCCCC(=O)C(C)C(=O)N(C)[C@H](Cc1ccc(OC)cc1)C(=O)N(C)[C@H](C(N)=O)C(C)C (stereo partly specified)	18%	0.56µM*	nt	0%	nt	15
Cc1ccc(-n2c3nc(=O)[nH]c(=O)c-3cc3cc([N+](=O)[O-])ccc32)cc1	3%	31%	?	32µM*	?	-23
COc1ccc(CNc2cc(C)nc3ncnn23)c(OC)c1	7%	?	-19%	?	?	-81*
Cc1noc2ncnc(Sc3ccccc3Cl)c12	5%	?	?	40µM*	-21%[46.1 µM]	-79*
CC1=CC(Cc2ccc(C)cc2)C(=O)N=N1 (stereo unspecified)	nt	nt	nt	nt	0%	nt
Cc1cc(C)n(-c2nc(SCCN3CCOCC3)c3c4c(sc3n2)CCCC4)n1	nt	12%	13%	-2%	10%[46.1 µM]	-20
COCc1ccc(O)c2ncccc12	-35%	5.6µM*	?	-29%	?	-94*
O=C(N/N=C1\CCc2ccccc21)c1ccccc1O	-32%	6%	?	-33%	5µM*	-27
C[C@@H]1O[C@@H](O[C@@H]2C=C3CCC4C(CC[C@]5(C)[C@@H](c6ccc(=O)oc6)CC[C@]45O)[C@@]3(C)CC2)[C@H](O)[C@H](O)[C@H]1O (stereo partly specified)	nt	?	nt	?	nt	-99*
COc1ccccc1N1CCN(C(CNC(=O)C(=O)NCCc2ccccc2)c2cccnc2)CC1 (stereo unspecified)	nt	nt	-28%[46.1 µM]	25µM*	nt	-40
Cc1ccc(-c2c[n+](CC(=O)c3ccc(Br)cc3)c3n2CCCCC3)cc1	0%	-8%	?	?	10µM*	-88*
Cc1cnccc1CN(C)Cc1nc(Cc2ccccc2Cl)no1	-1%	?	?	?	3%[46.1 µM]	-61*
Cc1cccc(/C=N/n2c(C3CCCCC3)n[nH]c2=S)c1	0%	-7%	nt	-10%	nt	nt
CC(C)(C)c1ccc(C2=CSC3=NCCN23)cc1	-14%	-25%	?	-14%	?	76
COc1cc(Cl)c(C)cc1NC(=O)CCn1cnc2onc(-c3ccc(F)cc3)c2c1=O	nt	nt	-9%[46.1 µM]	0%	nt	-11
COc1cccc(CN2C(=O)C(C)N(C(=O)c3ccccc3)c3ccccc32)c1 (stereo unspecified)	0%	?	?	?	10µM*	-71*
Cc1cc(C)cc(N(C(=O)CNC(=O)c2ccco2)C(C(=O)NC2CCCC2)c2ccncc2)c1 (stereo unspecified)	1%	26%	?	-14%	2%[46.1 µM]	-67*
COc1ccc(C(=O)NCC(c2cccnc2)N2CCN(c3ccccc3OC)CC2)cc1 (stereo unspecified)	nt	nt	-26%[46.1 µM]	?	nt	-29
Cc1ccc(CN2CCc3nnc(C(NS(C)(=O)=O)C(C)C)n3CC2)cc1C (stereo unspecified)	nt	nt	nt	-18%	nt	nt
Cn1cccc1C(=O)OCc1csc(-c2ccccc2)n1	-20%	-22%	?	-6%	?	261
Cc1cccn2c(=O)c3cc(C(=O)NC(C)c4ccccc4)c(=N)n(CCCn4ccnc4)c3nc12 (stereo unspecified)	-1%	-16%	?	-2%	4.5µM*	-68*
COC(=O)C(C(C)=O)C1c2ccccc2C=C(C)N1C(=O)OC (stereo unspecified)	nt	nt	nt	nt	-30%[14.2 µM]	nt
Cc1cc(C)c(S(=O)(=O)N2CCCOC2CNC(=O)C(=O)NCCc2c[nH]c3ccccc23)c(C)c1 (stereo unspecified)	19%	?	?	?	?	-82*
CC(C)(O)C#Cc1ccc(C(=O)N2CCN(c3ccccc3)CC2)cc1	5%	7%	-25%	0%	-35%	-18
SMILES	SARS PLP yeast	HCV inhibitor	Lassa entry inh	FMDV inh	MARV entry inh	HCMV inh
CCOC(=O)C(Cc1ccc(OC)c([N+](=O)[O-])c1)NC(=O)CCC(=O)Nc1ccc(OC)cc1 (stereo unspecified)	0%	2%	-9%[46.1 µM]	14%	11%[46.1 µM]	-105*
CCOC(=O)C1=C(C)N=C2SC(C(=O)OC)=CC(=O)N2C1c1ccc(OC)cc1 (stereo unspecified)	1%	-1%	nt	14µM*	-27%[46.1 µM]	6
CC(C)(C)NC(=O)COC(=O)c1c2c(nc3ccccc13)CCC2	-3%	?	-25%	-21%	-3%[46.1 µM]	-20
O=C(c1cccs1)N1CCCc2cc(NS(=O)(=O)c3ccc(F)cc3F)ccc21	nt	nt	-6%[46.1 µM]	-3%	nt	2
CCOc1cc(Br)cc(/C=C2\SC(=Nc3ccccc3)NC2=O)c1O	-2%	?	nt	0%	nt	-84*
CC(=O)OCC1OC(n2c(S)c(C#N)c(-c3ccccc3)c(C#N)c2=O)C(OC(C)=O)C(OC(C)=O)C1OC(C)=O (stereo unspecified)	nt	0%	10%[46.1 µM]	-19%	2%	0
CCc1c(C(=O)NNC(=O)Nc2ccc3c(c2)OCO3)csc1C	-2%	8%	15%	36%	26%	13
S=C(Nc1cccc2ccccc12)NN1CCCCCC1	nt	-22%	-3%	-5%	?	-63*
C[C@@H]1CN([C@@H](C)CO)C(=O)CCCn2nncc2CO[C@H]1CN(C)S(=O)(=O)c1cccc(C#N)c1	nt	nt	nt	-14%	nt	3
O=C(OCC(=O)N1CCCC1)c1c(Cl)ccc(Cl)c1Cl	-3%	3%	21%	-13%	-10%[46.1 µM]	11
CCOC(=O)c1ccc(N2Cc3ccccc3C2=NC(=O)c2cccs2)cc1	18%	2%	10µM*	8%	?	-21
CCCCOc1ccc(C2c3c(oc4ccccc4c3=O)C(=O)N2c2nc(C)c(C(=O)OCC)s2)cc1OC (stereo unspecified)	nt	nt	-13%[46.1 µM]	-20%	6%[46.1 µM]	14
COCCN(CC(=O)Nc1ccccc1C(F)(F)F)C(=O)/C=C/c1cc(Cl)c2c(c1)OCCO2	nt	-21%	0%	-10%	-20%	-12
CCN(Cc1ccccc1)S(=O)(=O)c1ccc2c(c1)CC(C)N2C(=O)C1CCC1 (stereo unspecified)	nt	nt	2.8µM*	-20%	nt	-35
O=C(NCc1cccn1Cc1ccccc1)Nc1ccc(Br)cc1F	nt	nt	-23%[46.1 µM]	-11%	nt	-83*
COc1ccccc1NC(=O)CNC(=O)Cn1c(C)cc2ccccc2c1=O	5%	-2%	-8%[46.1 µM]	-13%	-19%[46.1 µM]	6
Nn1c(SCc2cccc(F)c2)nnc1-c1ccncc1	3%	7%	nt	13%	nt	2
CCCN1CCN(CCCNC(=O)c2cc3c(s2)-c2c(C)cccc2OC3)CC1	22%	2.5µM*	nt	-2%	?	-70*!
CC(C)NC(=O)N1CCCC2(CCN(S(=O)(=O)c3ccccc3)CC2)C1	nt	nt	nt	-7%	nt	nt
Cc1ccccc1Cn1nc(C)c(NC(=O)c2noc3c2CCc2ccccc2-3)c1C	-12%	?	nt	?	0%	-24
CCCC1=C(C(=O)OCC)C(/C=C/c2ccccc2)n2ncnc2N1 (stereo unspecified)	4%	?	-19%	-27%	9.2µM*	70
CCOC(=O)c1cn2nc(N3CCCC3)ccc2n1	-2%	-2%	1.4µM*	-69%	3.5µM*	0
N#C/C(=C/c1ccc(-c2ccc(S(N)(=O)=O)cc2)o1)c1nc2ccccc2s1	-3%	4.5µM*	?	-9%	?	?
c1cncc(-c2nc(N3CCOCC3)c3c4c(sc3n2)CCC4)c1	0%	?	1%	-26%	?	-33

Source: PubChem BioAssay (National Center for Advancing Translational Sciences (NCATS))
